The list is not random: actives were taken first. Their share in the collection is about 1.9%.
Vif inh: HIV Vif inhibition. HEK293T cells, Vif self-association by quenched fluorescence, imaging, 24 h. 340,000 tested, 0.35% active. AID 602346. inhibition, % at 7.49 µM; in the data active = inhibition above about 50%, passing the limit was not always enough; inconclusive = no clear call, values can overlap the other calls; inactive = below about 31%
GSIS activator: primary screen for activators of insulin secretion dependent on glucose, INS-1E cells, GLuc reporter luminescence; INS-1E GLuc reporter insulin secretion, 2-3 h; activation, % at 16.6 µM; 370,000 tested, 0.61% active; AID 743287;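 active = lowest replicate activation of at least 40%, so every replicate reaches that level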
dFosB act-1: mouse delta FosB homodimer activation; P13346; 340,000 tested, 0.99% active; activation, % at 25 µM; purified delta FosB, TAMRA-CDK5 oligo fluorescence polarization; percent of positive-control signal above neutral wells; AID 493131;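 active = mean activation above about 17%, with every replicate also reaching it, limit read from the data, passing the limit was not always enough; inconclusive = only one of the two conditions met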
Target sequence (P13346 whole entry, looked up): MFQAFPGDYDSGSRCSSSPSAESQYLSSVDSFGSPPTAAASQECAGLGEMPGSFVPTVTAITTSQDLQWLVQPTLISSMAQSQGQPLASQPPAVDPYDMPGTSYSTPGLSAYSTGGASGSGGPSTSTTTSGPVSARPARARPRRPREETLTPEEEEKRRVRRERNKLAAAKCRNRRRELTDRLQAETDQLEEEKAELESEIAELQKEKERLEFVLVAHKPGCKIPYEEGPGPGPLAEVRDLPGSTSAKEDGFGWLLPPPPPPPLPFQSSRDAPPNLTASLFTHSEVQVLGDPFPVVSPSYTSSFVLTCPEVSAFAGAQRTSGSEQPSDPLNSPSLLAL
Neddyl block: inhibitors of human cullin neddylation | TR-FRET cullin neddylation, biochemical | inhibition, % at 25 µM | 360,000 tested, 0.58% active; in the data active = inhibition above about 36%
A1 inh: inhibitors of the anti-apoptotic protein A1, read as caspase activation | MEF A1-2A-BIM cells, Caspase-Glo 3/7 luminescence, 3 h; percent of clofoctol response, vehicle zero | AID 2462 | 330,000 tested, 0.066% active | caspase activation, % (test concentration not listed);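 active = over half of replicate activation scores above 10%, or exactly half above 10 with the replicate mean above 10; inconclusive = replicate mean below 10 yet half the replicates above 10; inactive = over half of replicates below 10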
dFosB act-2: delta FosB (mouse) homodimer activation | shares compounds with dFosB act-1 | purified delta FosB, TAMRA-CDK5 oligo fluorescence polarization; normalised: neutral wells 0, positive control 100 | activation, % at 24.9 µM | 2,400 tested, under 10 active;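 active = highest replicate activation at or above 34% and every replicate reaching that threshold; inconclusive = meets only one of the two criteria; inactive = meets neither criterion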;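 also: higher polarization means more probe DNA bound by delta FosB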
Large screens that a line does not name were inactive (follow-up assays come after a bar, where shown).

COCCN(C(=O)COC(=O)/C=C/c1ccc(SC)cc1)c1c(N)n(Cc2ccccc2)c(=O)[nH]c1=O	dFosB act-1 21 (not shown: GSIS activator, Neddyl block, A1 inh) | dFosB act-2 inactive
Cc1cc(C)cc(NC(=O)[C@H](NC(=O)[C@@H]2Cc3ccccc3CN2)c2ccccc2)c1	dFosB act-1 47 (no result: GSIS activator) | dFosB act-2 inactive
COc1ccc(/C=C2\CCOC2=O)cc1	none (no result: GSIS activator)
CCc1nnc(NC(=O)CSc2ccc(-c3ccc(F)cc3)nn2)s1	none (no result: Vif inh, GSIS activator, dFosB act-1, Neddyl block)
CCc1ccc(NC(=O)C2CCN(c3ncnc4c3nc3n4CCCCC3)CC2)cc1	none
COc1ccc(/C=C2\SC(=O)N(CCC(=O)Nc3ccc(S(=O)(=O)Nc4nccs4)cc3)C2=O)cc1	dFosB act-1 86 | dFosB act-2 inactive
COc1ccccc1C(NC(=O)C1CCN(CCOc2ccc3ccccc3c2)CC1)c1ccccn1 (stereo unspecified)	none (no result: dFosB act-1, A1 inh)
C=CCN(c1ccccc1)S(=O)(=O)c1cccc(C(=O)Nc2nc3ccccc3[nH]2)c1	dFosB act-1 47 | dFosB act-2 inactive
CC(=O)Nc1ccc(NC(=O)C(=O)NCC(c2ccco2)N2CCc3ccccc3C2)cc1 (stereo unspecified)	dFosB act-1 22 | dFosB act-2 inactive
Cc1nc(SCC(=O)NC(C)c2ccccc2)c2oc3ccccc3c2n1 (stereo unspecified)	dFosB act-1 35 (no result: GSIS activator) | dFosB act-2 inactive
Cc1nc2c(C(=O)N3CCCC3)cnn2c(C)c1Cc1c(F)cccc1Cl	none (not shown: Neddyl block)
CCOc1ccc(/C=N/N2C(=O)C(CC(=O)Nc3ccc(F)cc3F)SC2=NC)cc1OC (stereo unspecified)	dFosB act-1 26, A1 inh inconclusive | dFosB act-2 inactive
Cc1noc(C)c1NC(=O)Nc1ccc2c(c1)CC(=O)N([C@@H](C)CO)C[C@@H](C)[C@H](CN(C)S(=O)(=O)c1c(C)noc1C)O2	none (no result: Vif inh, dFosB act-1, Neddyl block, A1 inh)
C[C@H](CO)N1C[C@H](C)[C@H](CN(C)C(=O)CCC(F)(F)F)OCCCC[C@H](C)Oc2ccc(NC(=O)NC3CCCCC3)cc2C1=O	none (no result: Vif inh, dFosB act-1, Neddyl block, A1 inh)
Cc1ccc2c(c1)CC(C)N2S(=O)(=O)c1nnc(NC(=O)CC(C)C)s1 (stereo unspecified)	dFosB act-1 27 | dFosB act-2 inactive
CC(C)NC(=O)Nc1cccc2c1O[C@@H](CN(C)C(=O)NC(C)C)[C@H](C)CN(C)C2=O	none (no result: Vif inh, dFosB act-1, Neddyl block, A1 inh)
COc1cc(NC(=O)COc2ccccc2[N+](=O)[O-])ccc1NC(=O)c1ccco1	dFosB act-1 34 | dFosB act-2 inactive
CC(=O)Nc1nc(-c2ccc([N+](=O)[O-])cc2)cs1	none
C[C@@H]1CN([C@@H](C)CO)S(=O)(=O)c2ccc(-c3cccnc3)cc2O[C@H]1CN(C)C(=O)NC1CCCCC1	none (no result: Vif inh, dFosB act-1, Neddyl block, A1 inh)
Cc1noc(C)c1S(=O)(=O)Nc1ccc2c(c1)C(=O)N([C@@H](C)CO)C[C@H](C)[C@@H](CN(C)Cc1ccc3c(c1)OCO3)OCCCC[C@@H](C)O2	none (no result: Vif inh, dFosB act-1, Neddyl block, A1 inh)
Cc1ccc(-c2nc(SCC(=O)c3c(N)n(C)c(=O)n(C)c3=O)n[nH]2)cc1	dFosB act-1 32 | dFosB act-2 inactive
COc1ccc(NC(=O)N(C)C[C@H]2Oc3ccc(NS(=O)(=O)c4cccs4)cc3CC(=O)N([C@@H](C)CO)C[C@@H]2C)cc1	none (no result: Vif inh, dFosB act-1, Neddyl block, A1 inh)
Cc1ccc(NC(=O)C(=O)NCC2OCCc3ccccc32)cc1 (stereo unspecified)	none
COc1cc2c3nnc(-c4ccc(F)cc4)c-3cn(Cc3ccc(F)cc3)c2cc1OC	Vif inh 94, dFosB act-1 37 (not shown: Neddyl block) | dFosB act-2 inactive
CCCc1cc(=O)[nH]c(SCC(=O)Nc2cccc3ccccc23)n1	dFosB act-1 22 | dFosB act-2 inactive
C[C@H]1CN([C@@H](C)CO)S(=O)(=O)c2ccc(-c3ccncc3)cc2O[C@@H]1CN(C)Cc1ccncc1	none (no result: Vif inh, dFosB act-1, Neddyl block, A1 inh)
CCC(=O)N1CC(=O)N2[C@H](CO)[C@H](c3ccc(C#Cc4cccnc4)cc3)[C@@H]2C1	none (no result: Vif inh, dFosB act-1, Neddyl block, A1 inh)
Cc1ccc(OCc2nnc(SCC(=O)Nc3sc(C)c(C)c3C#N)n2C)cc1	dFosB act-1 26 | dFosB act-2 inactive
O=C(Cn1nnc(-c2ccccc2Cl)n1)N/N=C/c1ccc2c(c1)OCO2	dFosB act-1 24 (no result: Vif inh) | dFosB act-2 inactive
Cc1c(OC(C)C(=O)N2C[C@H]3C[C@@H](C2)c2cccc(=O)n2C3)ccc2c3c(c(=O)oc12)CCC3 (stereo partly specified)	none
O=C(NCC(c1ccco1)N1CCCC1)c1ccc(Cl)c(S(=O)(=O)N2CCc3ccccc32)c1 (stereo unspecified)	dFosB act-1 23 | dFosB act-2 inactive
Cc1ccc(N(C(=O)Cn2nnc(-c3ccc(C)o3)n2)C(C(=O)NC2CCCC2)c2ccncc2)cc1 (stereo unspecified)	none
O=C(CCC(=O)c1ccc(Oc2ccccc2)cc1)Nc1cccc(Cl)c1	dFosB act-1 26 | dFosB act-2 inactive
O=C(Nc1ccccc1)C1=C[C@H](C2CCCCC2)C[C@H](OCCCCO)O1	none
COc1ccc2c3c([nH]c2c1)[C@@H](CO)N(S(C)(=O)=O)CC31CCN(C(=O)CN(C)C)CC1	none (no result: Vif inh, dFosB act-1, Neddyl block, A1 inh)
CO[C@H]1CN(C)C(=O)c2cc(NC(=O)C3CC3)ccc2OC[C@@H](C)N(CCc2ccccc2)C[C@@H]1C	none (no result: Vif inh, dFosB act-1, Neddyl block, A1 inh)
COc1ccc(/C=N/NC(=O)CC(=O)NCCc2ccccc2)cc1OC	none (no result: GSIS activator)
CCC(=O)N1CC[C@@H]2[C@H](CO)Nc3ccc(-c4ccc(F)cc4)cc3[C@@H]21	none (no result: Vif inh, dFosB act-1, Neddyl block, A1 inh)
CC(C)C[C@H](NC(=O)[C@@H]1Cc2ccccc2CN1)C(=O)Nc1ccc(C(C)C)cc1	dFosB act-1 23 | dFosB act-2 inactive
O=C(N/N=C/c1ccc(-c2ccccc2Cl)o1)c1ccccc1	dFosB act-1 32 | dFosB act-2 inactive
CCN(C(=O)COC(=O)c1ccc2ccccc2c1)c1c(N)n(Cc2ccccc2)c(=O)[nH]c1=O	dFosB act-1 38 | dFosB act-2 inactive
Cc1ccc(C)c(NC(=O)Cn2nc(-c3ccccc3)nc2-c2ccccc2)c1	dFosB act-1 55 (no result: GSIS activator) | dFosB act-2 inactive
O=C(c1cc(-c2ccc(Cl)c(Cl)c2)on1)N1CCOCC1	dFosB act-1 50 | dFosB act-2 inactive
C[C@H](NC(=O)C[C@H]1C[C@@H]2c3cc(NC(=O)CC4CC4)ccc3O[C@@H]2[C@@H](CO)O1)c1ccccc1	none (no result: Vif inh, dFosB act-1, Neddyl block, A1 inh)
O=C(Nc1ccc([N+](=O)[O-])cc1)Nc1nc(-c2ccc(Cl)s2)cs1	dFosB act-1 29 (no result: GSIS activator) | dFosB act-2 inactive
O=C(NCC(c1ccco1)N1CCc2ccccc2C1)c1ccc(Cl)c([N+](=O)[O-])c1 (stereo unspecified)	none
COCC(=O)N(C)C[C@H]1Oc2cc(C#CCC(C)C)ccc2S(=O)(=O)N([C@H](C)CO)C[C@@H]1C	none (no result: Vif inh, dFosB act-1, Neddyl block, A1 inh)
CCN(CC)c1cc(C)c2cc(NC(=O)c3ccccc3F)ccc2n1	none
O=C(O)c1nn(CC(=O)N2CCN(S(=O)(=O)c3ccc(Cl)cc3)CC2)c(=O)c2ccccc12	dFosB act-1 30 (no result: Vif inh) | dFosB act-2 inactive

Screens: PubChem, several laboratories
